According to PubChem BioAssay (NCI):
The panel holds about 79,000 compounds, 15% with a hit somewhere; the sample as a whole holds those more often. Calls of active or inactive are those of the source. Cut-off read from the data, not from the text of the source: active = growth inhibition above about 70%; inactive = the rest.

Experiments:
[1] = NCI Yeast Anticancer Drug Screen. Data for the rad50 strain (AID 155);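 note: 0% = growth of vehicle-only cultures of the same strain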; conditions: S. cerevisiae rad50 strain growth inhibition; at 50.0 µM; hits give high values
Method in brief: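 Vehicle-treated cultures provide the reference for the growth inhibition reported for compound-exposed, repair-deficient yeast.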

[2] = NCI Yeast Anticancer Drug Screen. Data for the mec2-1 strain (AID 157); conditions: S. cerevisiae mec2-1 strain, at 50.0 µM, hits give high values
Method in brief: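 Yeast mec2-1 mutant treated with compound. Readout: growth inhibition vs vehicle controls.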

[3] = NCI Yeast Anticancer Drug Screen. Data for the sgs1 mgt1 strain (AID 161);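 note: 0% = growth of cultures given vehicle only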; conditions: S. cerevisiae sgs1 mgt1 strain, at 50.0 µM, hits give high values
Method in brief: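 Read-out: growth inhibition vs vehicle controls. Cells: mutant yeast strain deficient in DNA damage repair.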

[4] = NCI Yeast Anticancer Drug Screen. Data for the cln2 rad14 strain (AID 165);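 note: 0% = growth equal to vehicle treated cultures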; conditions: S. cerevisiae cln2 rad14 strain, at 50.0 µM, hits give high values
Method in brief: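 cln2 rad14 yeast strain; compound exposure; growth inhibition read vs vehicle controls.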

[5] = NCI Yeast Anticancer Drug Screen. Data for the bub3 strain (AID 167); conditions: S. cerevisiae bub3 mutant strain, at 50.0 µM, hits give high values
Method in brief: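 Mutant yeast screening strain plus compound; vehicle-treated cultures serve as the 0% inhibition reference.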

[6] = NCI Yeast Anticancer Drug Screen. Data for the mlh1 rad18 strain (AID 175); conditions: S. cerevisiae mlh1 rad18 strain growth inhibition; at 50.0 µM; hits give high values
Method in brief: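 Yeast w/ defined DNA-repair lesions; compound exposure; growth vs vehicle controls → % inhibition.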

Measured: growth inhibition

C=CCC1(C(C)C(O)c2cc(OC)c(OC)c(OC)c2)CC(O)C=CC12OCCO2 (centres undefined)
inactive: [1] 13.9% | [2] -17.3% | [3] 1.5% | [4] 14.9% | [5] 16.2% | [6] 24.6%

CC1(C)OC2COC3OC(C)(C)OC3(CO)C2O1 (centres undefined)
inactive: [1] -1.7% | [2] -17.8% | [3] -6.1% | [4] -4.9% | [5] 20.5% | [6] 5.15%

CC(=O)c1c(O)ccc2c1CC(CC=O)O2 (centres undefined)
inactive: [1] 18.6% | [2] -1.05% | [3] -20.9% | [4] 0.75% | [5] 9.05% | [6] -21.4%

CC(C)(c1ccc([N+](=O)[O-])cc1)[N+](=O)[O-]
inactive: [1] 11.1% | [2] 10.3% | [3] 1.6% | [4] -7.4% | [5] -11.8% | [6] -4.55%

CC(=O)Oc1ncnc2c1cnn2C
inactive: [1] -8.95% | [2] -1.65% | [3] -15.6% | [4] -38.6% | [5] 2.15% | [6] -3.3%

O=S(=O)(NC/C=C/c1ccccc1)c1ccccc1
inactive: [1] -6.95% | [2] 16.7% | [3] -0.45% | [4] 26.9% | [5] 4.65% | [6] -39.9%

O=C(O)/C=C/C(=O)N(c1ccccc1)N(C(=O)/C=C/C(=O)O)c1ccccc1
inactive: [1] 5.9% | [2] -9.05% | [3] 5.15% | [4] 5.65% | [5] 5.55% | [6] 17.5%

CC12OC(=O)CC1C(c1ccccc1)(c1ccccc1)O2 (centres undefined)
inactive: [1] -7% | [2] -8% | [3] 4.1% | [4] -50.2% | [5] 2.75% | [6] -1.85%

C=CCC(O)c1ccc(OC)c(OC)c1 (centres undefined)
inactive: [1] 2.55% | [2] -3.3% | [3] -6.3% | [4] -19.1% | [5] 3.4% | [6] 0.55%

CN1c2ccccc2SC1(C)CCC(=O)O (centres undefined)
inactive: [1] 21.5% | [2] 35.9% | [3] 37.6% | [4] 6% | [5] 29.6% | [6] 7.65%

Cc1cccc2c1CCC21OC(=O)c2c1cc(F)c1ccccc21 (centres undefined)
inactive: [1] -13.3% | [2] -15.4% | [3] -8.5% | [4] 2.55% | [5] 14.5% | [6] 4.35%

COc1ccc(C(c2cc3c(cc2O)OCO3)N2CCN(C(c3cc4c(cc3O)OCO4)c3ccc(OC)cc3OC)CC2)c(OC)c1 (centres undefined)
inactive: [1] -15.1% | [2] 1.55% | [3] 30.2% | [4] 23.1% | [5] -11.9% | [6] 3.45%

COC(=O)CC(C)N(c1ccc(OC)cc1)S(=O)(=O)c1ccc(C)cc1 (centres undefined)
inactive: [1] 18.4% | [2] 4.05% | [3] 14.3% | [4] -46% | [5] 17.6% | [6] 10.3%

OCc1ccc(Cl)cc1Cl
inactive: [1] 6.55% | [2] -0.25% | [3] -11.4% | [4] 10.3% | [5] -51.1% | [6] -27.9%

COC(=O)Nc1nc2ccc(C3c4c(n[nH]c4C)CC(C)(O)C3C(C)=O)cc2[nH]1 (centres undefined)
inactive: [1] 20.4% | [2] 3.85% | [3] -7.3% | [4] -6.5% | [5] 0.45% | [6] 10.6%

CCOC(=O)NNC(=O)NC12CC3CC(CC(C3)C1)C2
inactive: [1] -16.7% | [2] -7.7% | [3] 5.6% | [4] -24.6% | [5] -3.85% | [6] 1.75%

COc1cc(N=Nc2c(Cl)cc([N+](=O)[O-])cc2Cl)c(OC)cc1N=Nc1ccc(N)nc1N
inactive: [1] 23.4% | [2] 28% | [3] 7.05% | [4] 5.9% | [5] 3.85% | [6] 9.45%

O=C1C[C@@H]2CCCC[C@@H]2C12SCCS2
inactive: [1] -10.9% | [2] -18.6% | [3] -6.95% | [4] 13.8% | [5] -9.45% | [6] -5.25%

C=C1C(=O)O[C@@H]2/C=C(\C)CC/C=C(/C)CC[C@@H]12
inactive: [1] 45.8% | [2] 52.2% | [3] 61.6% | [4] 32.8% | [5] 54.4% | [6] 58.1%

O=[N+]([O-])/C(N=Nc1ccc2ccccc2c1Br)=N/Nc1ccc2ccccc2c1Br
inactive: [1] 34.5% | [2] 5.85% | [3] 19.4% | [4] -2.85% | [5] -0.2% | [6] 13.2%

COc1ccc(NC(=S)NC(=O)c2ccccc2)cc1OC
inactive: [1] 31.8% | [2] 4.15% | [3] 21.9% | [4] 3% | [5] -1.2% | [6] 15.4%

COC(=O)C1=C(NC(=O)Nc2ccc([N+](=O)[O-])cc2)OC(C)(C)C1c1ccc(Cl)cc1 (centres undefined)
inactive: [1] 23.6% | [2] 9.15% | [3] 6.45% | [4] -6.1% | [5] 1.1% | [6] 29.6%

C=C1C(=O)OC2CCCC(O)C12 (centres undefined)
inactive: [1] 2.35% | [2] 2.45% | [3] -6.55% | [4] -39% | [5] -12.2% | [6] 1.9%

CC(=O)Nc1cc(C(C)=O)ccc1C(C)=O
inactive: [1] -5.8% | [2] -6.2% | [3] 6% | [4] 2.35% | [5] -0.5% | [6] 12.7%

COC(=O)c1ccccc1NCc1cc(Cl)ccc1O
active: [1] 96.2% | [2] 97.3% | [3] 96.7% | [4] 92.8% | [5] 95.8% | [6] 94.9%

O=C(O)C(Br)C(Br)C(=O)Nc1ccc(Br)cc1 (centres undefined)
inactive: [1] -6.35% | [2] -24.4% | [3] 22.8% | [4] -3.85% | [5] 34.1% | [6] 27.4%

O=C(O)c1cc2cc(O)ccc2[nH]1
inactive: [1] 2.6% | [2] 3.6% | [3] 20.9% | [4] 3% | [5] 10.4% | [6] -5.25%

CC(C)(CO)N=Cc1ccc(Cl)c(Cl)c1
inactive: [1] 2.35% | [2] -13.2% | [3] -16.5% | [4] -3.1% | [5] -11.5% | [6] -24.6%

CC(=O)Oc1ccc(-c2ccccc2)cc1C(=O)O
inactive: [1] 5.9% | [2] 1.55% | [3] 29.4% | [4] -15.7% | [5] 41.3% | [6] 11.6%

O=C(O)CCC(=O)CCc1ccccc1C(=O)O
inactive: [1] 12.3% | [2] -15.8% | [3] 4.3% | [4] -38.1% | [5] -23.1% | [6] 7.85%

c1cnc(NC(Nc2ncccn2)c2ccco2)nc1
inactive: [1] -6.5% | [2] -8.9% | [3] -5.55% | [4] -21.9% | [5] -12.2% | [6] -10.4%

C=C(Br)CN=CN(C)C
inactive: [1] 23.6% | [2] 1.35% | [3] 10.9% | [4] 1.35% | [5] -10.1% | [6] 23.1%

Cc1cc(C(C)(C)C)nc(C(C)(C)C)c1
inactive: [1] 13.1% | [2] 6.4% | [3] 15.2% | [4] -60.6% | [5] 0.8% | [6] -4.85%

c1cc[n+](CC[n+]2ccccn2)nc1
inactive: [1] 11.7% | [2] 22% | [3] 7.65% | [4] 16.4% | [5] 45.6% | [6] 46.1%

Nc1ccnc(=O)[nH]1
inactive: [1] -3.5% | [2] -11.7% | [3] -18.8% | [4] -20.8% | [5] 3.3% | [6] -36.8%

CCN(CCOC(=O)Nc1cccc(C(C)=O)c1)c1ccccc1
active: [1] 91.2% | [2] 96.5% | [3] 97.5% | [4] 76.2% | [5] 92.1% | [6] 88.2%

COc1cc(C(=O)CCCC(=O)O)cc(OC)c1OC
inactive: [1] -9.15% | [2] 3.4% | [3] 19.6% | [4] 5.85% | [5] 16.3% | [6] 5.3%

CN1C[C@H]2[C@@H](C1=O)[C@H](c1ccc([N+](=O)[O-])cc1)ON2C
inactive: [1] -50.5% | [2] -72.5% | [3] -39.7% | [4] 14.9% | [5] 1.2% | [6] -33.8%

C[C@@H](O)c1nc(C(N)=O)cs1
inactive: [1] 6.15% | [2] 14.2% | [3] 15.3% | [4] -3.55% | [5] 1.35% | [6] 10.1%
